According to ChEMBL document CHEMBL3988442, “University of Dundee, Small-Polar-MMV Screening Library” (2021):

Columns and labels:
[1] = target: T1, Aspartate--tRNA(Asp/Asn) ligase (Mycobacterium tuberculosis (strain ATCC 25618 / H37Rv)) (UniProt P9WFW3); experiment: Assay for Asp RNA synthetase-1 from Mycobacterium tuberculosis; format: functional; design: scale not given: direction of the effect not stated beside the values; settings: 30 µM; note: in the data most compounds retested in dose-response had high values
T1 sequence (whole entry): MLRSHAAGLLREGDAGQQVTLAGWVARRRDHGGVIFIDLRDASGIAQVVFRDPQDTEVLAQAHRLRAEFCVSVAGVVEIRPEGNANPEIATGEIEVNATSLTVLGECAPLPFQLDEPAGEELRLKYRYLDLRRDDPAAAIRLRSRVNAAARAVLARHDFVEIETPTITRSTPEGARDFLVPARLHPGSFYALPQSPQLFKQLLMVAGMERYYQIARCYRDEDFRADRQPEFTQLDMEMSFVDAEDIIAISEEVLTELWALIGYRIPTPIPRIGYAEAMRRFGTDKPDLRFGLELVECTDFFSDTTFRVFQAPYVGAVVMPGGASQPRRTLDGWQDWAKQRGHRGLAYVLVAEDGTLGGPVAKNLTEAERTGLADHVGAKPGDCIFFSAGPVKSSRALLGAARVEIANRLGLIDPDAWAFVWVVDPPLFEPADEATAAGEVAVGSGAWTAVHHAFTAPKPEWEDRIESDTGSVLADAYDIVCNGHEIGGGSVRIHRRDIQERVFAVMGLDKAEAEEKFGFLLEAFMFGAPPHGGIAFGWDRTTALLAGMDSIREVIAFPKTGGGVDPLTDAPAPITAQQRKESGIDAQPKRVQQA

[2] = target: Shiga toxin 2 (Escherichia coli O157:H7) (UniProt P09385+P09386); experiment: E. coli 0.157:H7 Shiga Toxin SOP - stx2 screening assay; format: functional; design: scale not given: direction of the effect not stated beside the values; settings: 30 µM

Compound | Percent Effect [1] [%] | Percent Effect [2] [%]
CCn1cc(C(=O)NC2CCN(S(C)(=O)=O)CC2)c2ccccc21 | -0.607 | -0.257
COCC(=O)N1CCC(c2nc3ccc(N4CCCC4)cn3n2)CC1 | -0.957 | -26.9
O=S(=O)(N1CCCCC1)N1CCc2nc(C3CCNCC3)ncc2C1 | -1.74 | 13.4
O=C(NCCc1coc(-c2ccc(F)cc2)n1)NC1CCC(O)CC1 (configuration not stated) | -3.81 | -24.9
CN1CCOC(CNCc2coc(-c3cccs3)n2)C1 (configuration not stated) | 3.28 | -17.6
Cc1cc(CN2CCN(C(=O)c3sccc3C(C)C)CC2)no1 | 0.346 | 7.17
CNc1nc(CNC(=O)Nc2cccc(F)c2C)cs1 | -2.59 | 17.1
CNC(=O)C1Cn2ccnc2C2(CCN(Cc3cccc(C)n3)CC2)O1 (configuration not stated) | 1.82 | 0.0939
COCCN(Cc1nc2c(cnn2C)c(=O)[nH]1)Cc1ccco1 | 0.88 | 22.5
Cn1ccnc1CN1CCN(Cc2ccccc2C#N)CC1 | 1.91 | 7.78
O=C1[C@H]2CN(c3ncccn3)C[C@H]2CN1Cc1ccncc1 | 0.211 | -21.9
Cc1cc(C2CCCN(CCCS(=O)(=O)c3ccccc3)C2)n[nH]1 (configuration not stated) | 3.14 | 4.75
OC(COc1ccccc1)CN1CCc2c(ncn2C2CC2)C1 (configuration not stated) | -7.92 | -25.6
CC(C)Cc1noc(CN2CCN(C(=O)c3cccc(F)c3)CC2)n1 | -0.41 | -17.7
Cc1nc(N2CCCC2)nc2c1CCN(Cc1ccco1)CC2 | 8.76 | -55.7
CN(C)Cc1nn(C)c2c1CCN(S(=O)(=O)c1cccs1)C2 | 3.37 | -17.1
Cc1nn(C)c(N2CCOCC2)c1CNC(c1cccs1)C(C)C (configuration not stated) | 1.8 | 25.3
O=C(CN1CCC(c2cccc(F)c2)C1)NCC(F)(F)F (configuration not stated) | -6.79 | 2.95
Cc1noc(C2CCC3(CCN(C(=O)C4=CCCCC4)CC3)O2)n1 (configuration not stated) | -2.98 | 7.42
Cc1cnccc1N1CCCN(C(=O)CCCS(N)(=O)=O)CC1 | -1.55 | -11.6
CC(=O)N1CCC2(CCCN(Cc3ccc(Cl)c(C(F)(F)F)c3)C2)C1 (configuration not stated) | 6.54 | 4.87
NC(=O)c1csc(C(=O)N2CCCCC2Cn2cccn2)c1 (configuration not stated) | -1.92 | 6.89
CC(NC(=O)C1=NN(C)C(=O)CC1)c1ccc(Cl)cc1Cl (configuration not stated) | -11.1 | -19.3

Compound | Percent Effect [1] [%] | Percent Effect [2] [%]
O=C(c1ccsc1)N1CCCC(c2cc(C(F)(F)F)[nH]n2)C1 (configuration not stated) | 7.19 | 28
COc1ccc2c(c1)CCCN2Cc1nc2c(cnn2C)c(=O)[nH]1 | -4.23 | -5.78
FC(F)(F)Cn1ccnc1CN1CCOC(Cn2cccn2)C1 (configuration not stated) | 1.38 | 8.38
O=C(CN(Cc1cccnc1)CC1CCCO1)Nc1ccc(F)cc1 (configuration not stated) | 5.92 | -3.06
CC(NC(=O)CCOc1ccccc1Cl)c1nnc2n1CCC2 (configuration not stated) | -1 | 22.6
CCc1cc(NCc2ccccc2CN2CCCC2)n2ncnc2n1 | 7.58 | -25.4
CNS(=O)(=O)CCCN1CCCC1c1noc(C2CC2)n1 (configuration not stated) | -2.37 | 4.89
CCCN(CC1COc2ccccc2O1)C(=O)CCn1cncn1 (configuration not stated) | -2.54 | 34.4
Cc1cc(S(=O)(=O)N2CCc3ccc(F)cc32)cc(C(=O)O)c1C | 2.1 | -5.86
CC(C)N1CCC(Cc2cncc(-c3ccccc3C(=O)O)n2)CC1 | 1.34 | 6.75
CNC(=O)C(C)(C)NC(=O)c1cc(OCC2CCC2)cc(C(=O)OC)c1 | 9.31 | 7.4
Cc1cccc(CN2C[C@@H]3COC[C@]3(COc3ccc(C#N)cn3)C2)n1 | -4.33 | -13.9
c1ccc(-n2ccnc2)c(CNCC2CNc3ccnn3C2)c1 (configuration not stated) | -5.71 | -13.1
COc1ccc(CN2CCc3nc(C4CCCCN4C)ncc3C2)cc1 (configuration not stated) | 3.22 | -19.9
CC(=O)Nc1nc(CN2CCCCC2Cn2cccn2)cs1 (configuration not stated) | 8.39 | -4.08
Cc1ncc2c(n1)CN(CC(=O)Nc1ccncc1)CC2 | -0.281 | 5.69
Cc1noc(C)c1C(=O)NCc1ccnc(OCC(F)(F)F)c1 | -0.189 | 10.8
Cc1nn(C)c(Cl)c1C1CCCN1CC(=O)NCc1ccccn1 (configuration not stated) | -2.78 | -10.8
COc1ncccc1CNC(=O)NCCNC(=O)c1ccco1 | -10.1 | -25
CNS(=O)(=O)c1ccc(C(=O)N2CCCC(n3cccn3)C2)cc1 (configuration not stated) | 0.589 | 2.6
CSc1ncccc1C(=O)N1C[C@H]2CC[C@@H]1CN(c1cnccn1)C2 | 7.16 | -42.6
CCc1nccn1C1CCCN(C(=O)c2ccc3c(c2)OCO3)C1 (configuration not stated) | -0.182 | 11.8
Cc1ccccc1CN(C)Cc1nc2c(cnn2C)c(=O)[nH]1 | 0.633 | -4.87
